Laboratory results published in PubChem BioAssay AID626 (Vanderbilt High Throughput Screening Facility, 2007).
The whole screen tested about 64,000 compounds, of which about 1,900 (3%) were called active. Shown is part of a subset that was picked to be rich in actives. Values without a mark were called inactive.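 How the source made its calls: active means fluorescence rise, raw or as B-score row- and column-corrected plate score, outside the 99.7% band of its plate's samples, either direction; inactive means the rest.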

test system: Muscarinic acetylcholine receptor M1; assay: direct activation of M1 receptor calcium signal – CHO-M1 cells, Fluo-4 calcium, agonist mode, primary screen (AID 626); settings: Fluo-4 calcium fluorescence, at 10 µM, active compounds read high

Row | Structure (SMILES) | B-score
1 | CCC1(C)Cc2c(sc3nc4n(c(=O)c23)CCCS4)CO1 (configuration not stated) | -0.146
2 | O=S1(=O)CC(NCc2ccccc2)C(Nc2ccc(Cl)cc2)C1 (configuration not stated) | -0.0591
3 | COc1ccccc1N1CCN(C(=O)c2cc(-c3ccc(Cl)c(Cl)c3)on2)CC1 | -0.0802
4 | CCn1c(Cc2ccccc2)nnc1SCc1nc2ccccc2c(=O)[nH]1 | 0.17
5 | CCc1ccc(Nc2ncc3c(n2)CC(c2ccco2)CC3=O)cc1 (configuration not stated) | 0.24
6 | CCOc1ccc2nc(NCCNS(=O)(=O)c3ccccc3)c(C#N)cc2c1 | -0.354
7 | O=C(Nc1cccc(NC(=O)N2CCN(c3ccccc3)CC2)c1)N1CCN(c2ccccc2)CC1 | 5.66 (active)
8 | O=C(Nc1nc(-c2ccncc2)cs1)C1COc2ccccc2O1 (configuration not stated) | -1.04
9 | CCSc1nc(C)nc2c1oc1ccccc12 | 0.362
10 | CSCCC(NC(=O)C1CCC(C)CC1)C(=O)NCc1ccco1 (configuration not stated) | -0.577
11 | Cc1nc(CNS(=O)(=O)c2ccc(Oc3ccccc3)cc2)cs1 | 3.97 (active)
12 | CC(C)c1nc2oc3c(N4CCN(C)CC4)ncnc3c2c2c1CCC2 | 0.376
13 | COc1ccc(C)cc1NC(=O)c1[nH]c(C)c(C(C)=O)c1C | 1.04
14 | O=S(=O)(NCC1CCCO1)c1ccc2ccccc2c1 (configuration not stated) | 0.554
15 | O=C(NCc1ccccn1)c1cc2ccccc2oc1=O | -0.243
16 | Cn1c(=O)c2c(nc(SCC(=O)Nc3ccccc3N3CCCCC3)n2C)n(C)c1=O | 6.49 (active)
17 | CCC(C)(C)NC(=O)C(c1cccn1C)N(Cc1ccc(C)cc1)C(=O)Cn1nnc2ccccc21 (configuration not stated) | -0.864
18 | CC12C(=O)N(n3cnnc3)C(=O)C1C1C=CC2C1 (configuration not stated) | 0.0714
19 | CCOCCCNC(=O)Cc1cc(=O)[nH]c(=O)[nH]1 | -0.622
20 | Cc1cc(NC(=O)CCC2COc3ccccc3O2)no1 (configuration not stated) | -0.76
21 | CCCN1CC=C2C(C#N)=C(N)C(C#N)(C#N)C(c3cc(OC)ccc3OC)C2C1 (configuration not stated) | 47 (active)

Row | Structure (SMILES) | B-score
22 | O=C(Nc1nn(Cc2ccccc2F)cc1Br)c1cccs1 | -0.416
23 | COc1cc(C(=O)Nc2nccs2)cc(OC)c1OC | 1.84
24 | O=C(Nc1ccccc1-c1nnn(CC(=O)N2CCN(c3ccccc3)CC2)n1)c1cccs1 | -0.15
25 | CC(C)C1Cc2c(sc3c2c(=O)n(-c2ccccc2)c2nncn32)CO1 (configuration not stated) | -0.132
26 | CC(=O)c1ccc(N2C(=NC(=O)C(C)C)SC3CS(=O)(=O)CC32)cc1 (configuration not stated) | -0.587
27 | O=C(Oc1ccc2c(c1)CCC2)N1CCOCC1 | -0.594
28 | Nc1nnc(SCCN2C(=O)c3ccccc3S2(=O)=O)s1 | 1.12
29 | O=C(Nc1cc(N2CCOCC2)ncn1)NC1(C(F)(F)F)Oc2ccc(Cl)cc2O1 (configuration not stated) | 0.249
30 | Cc1cc(C)c2nc(N3CCCC3)c(C#N)cc2c1 | 0.391
31 | O=C(COc1ccc(Cl)cc1)Nc1ccccc1CO | 1.32
32 | CCOc1cc(S(=O)(=O)NC2CC(C)(C)NC(C)(C)C2)ccc1F | -1.83
33 | COc1ccc(-c2ccc(-c3noc(-c4ccncc4)n3)c(OC)n2)cc1 | -0.565
34 | CCOC(=O)NCc1ccc2c(c1)OCO2 | 0.801
35 | Cc1cc(C)nc(SCc2nnc(SCC(=O)Nc3ncc(C)s3)n2Cc2ccco2)n1 | 0.0432
36 | COC(=O)c1ccc(CSc2ccccc2C)o1 | -0.274
37 | Cc1nc2cc(S(=O)(=O)C(F)(F)F)ccc2s1 | 0.0196
38 | c1cnc(NC2C3CC4CC(C3)CC2C4)nc1 (configuration not stated) | 2.24
39 | COc1ccccc1OCCOc1ccc(/C=N/n2cnnc2)cc1 | -1.48
40 | CCOc1cc(NC(=O)c2ccco2)c(OCC)cc1NC(=O)COc1ccccc1 | 0.0561
41 | O=C(Nc1ccccc1N1CCN(C(=O)c2ccccc2)CC1)c1ccc2c(c1)OCO2 | 2.96 (active)
42 | Cc1cc(Nc2ccccc2)n(CCC#N)n1 | -0.373

Row | Structure (SMILES) | B-score
43 | COc1cc2c(cc1OC)C(c1ccc(C)o1)CC(=O)N2 (configuration not stated) | 0.00289
44 | Cc1cc(C)cc(OCc2nnc(SCC(=O)Nc3ccccc3)o2)c1 | 0.534
45 | O=C(c1ccccc1)c1ccc(OC(=O)N2CCCC2)cc1 | -2.34 (active)
46 | CCS(=O)(=O)N1CCCC(C(=O)NCCCN(C)Cc2ccccc2)C1 (configuration not stated) | 0.0256
47 | COC(=O)Cn1cc(C(=O)c2cccs2)c2ccccc21 | -0.298
48 | CCN(CC)c1ccc2oc(=O)c(C)nc2c1 | 19.1 (active)
49 | N#CCCN1CCN(S(=O)(=O)c2ccc(S(=O)(=O)NC3CC3)cc2)CC1 | 0.386
50 | COc1cccc(-n2cc3c(c2-c2ccccc2)c(=O)n(C)c(=O)n3C)c1 | 7.45 (active)
51 | O=C1CC(c2ccccc2)CC(O)=C1C=NCCN1CCOCC1 (configuration not stated) | -1.61
52 | c1ccc(CSc2nnc(-c3ccco3)n2Cc2ccccc2)cc1 | 1.61
53 | COc1cc(C(=O)Nc2oc(-c3ccccc3)c(-c3ccccc3)c2C#N)cc(OC)c1OC | 3.33 (active)
54 | CCOC(=O)N1CCN(C(=O)CSc2nnc(-c3c[nH]c4ccccc34)n2CCOC)CC1 | 0.791
55 | Cc1cc(OCCN2CCCC2)ccc1C(C)C | -1.57
56 | O=C(NC1CC2CCCC(C1)N2C(=O)N1CCCCC1)C1CCCCC1 (configuration not stated) | 0.398
57 | CCOc1cc(-c2nc3cc(C)ccn3c2NCC2CCCO2)ccc1O (configuration not stated) | 5.56 (active)
58 | c1ccc2c(c1)OCC(CNc1ncnc3nc[nH]c13)O2 (configuration not stated) | 104 (active)
59 | COc1cccc(N2CC(C(=O)Nc3c(C)cccc3C)CC2=O)c1 (configuration not stated) | -0.0783
60 | CCOC(=O)c1c(N)c(C#N)nn1-c1ccccc1C(=O)OC | -0.00838
61 | CC(NC(=O)CSc1nc2c(cc1C#N)CN(C)CC2)c1ccccc1 (configuration not stated) | 6.81 (active)
62 | O=C(c1ccco1)N(Cc1nc2ccccc2c(=O)[nH]1)C1CCCC1 | 1.19
